Results filed as inconclusive are left out. Some compounds were tested as several samples or in several runs, with calls that do not always agree. Calls of active or inactive are those of the source. Unless noted, calls come from the whole dose curve; as a rule, active = well fitted curve in the direction sought with a large enough effect in the repeat runs; inconclusive = weak or mixed curves; inactive = no such curve, though single readings can be large; an effect the other way counts as inactive or inconclusive.
Columns and labels:
[1] = qHTS assay to identify small molecule agonists of the NFkB signaling pathway (AID 1159509; active = well fitted curve in the direction sought with a large enough effect in the signal ratio in the repeat runs, not every such curve was filed as active; the % refers to the signal ratio)
In short: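 Readout: FRET fluorescence, 405 nm excitation, 460/530 nm emission; beta-lactamase expression disrupts FRET. Cells: ME-180 stably carrying NF-kB-driven bla reporter. Compound exposure 5 hr, 37 C, 5% CO2.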

[2] = qHTS assay to identify small molecule agonists of the NFkB signaling pathway - cell viability counter screen (AID 1159515; calls by dose curve; note: nearly all actives have a fitted effect of over 55% in size)
In short: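 Parallel cytotoxicity counter screen in ME-180 cells carrying an NFkB-response-element beta-lactamase reporter, 2,000 cells/well. Compound exposure lasted 5 hr at 37 C, 5% CO2. Cell viability was quantified by CellTiter-Glo luminescence.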

[3] = qHTS assay to identify small molecule agonists of the endoplasmic reticulum stress response signaling pathway (AID 1159516; active = well fitted activation curve with a large enough effect in the signal ratio in the repeat runs, not every such curve was filed as active; the % refers to the signal ratio)
In short: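 Using a HeLa line with an ESRE-driven beta-lactamase gene, agonist activity was measured by FRET substrate fluorescence (460 and 530 nm emission) after cells were treated with compounds for 5 hr at 37 C and 5% CO2.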

[4] = qHTS assay to identify small molecule agonists of the endoplasmic reticulum stress response signaling pathway - cell viability counter screen (AID 1159517; calls by dose curve;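 note: HeLa cells carrying an ER stress response element beta-lactamase reporter; nearly all actives have a fitted effect of over 50% in size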)
In short: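 After overnight attachment, ESRE-bla HeLa cells were treated with Tox21 library compounds for 5 hr. CellTiter-Glo luminescence, read 30 min post-addition at room temperature, reported viability.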

[5] = qHTS assay to identify small molecule antagonists of the retinoid-related orphan receptor gamma (ROR-gamma) signaling pathway - cell viability counter screen (AID 1159520); note: nearly all actives have a fitted effect of over 50% in size
In short: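 Cytotoxicity was read from cellular ATP (CellTiter-Glo luminescence) after 16 hr at 37 C with 1 uM doxycycline induction. The inducer was added 2 hr after compound transfer to Tet-on ROR gamma CHO cells.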

[6] = target: Nuclear receptor ROR-gamma (Homo sapiens) (UniProt P51449); experiment: qHTS assay to identify small molecule antagonists of the retinoid-related orphan receptor gamma (ROR-gamma) signaling pathway (AID 1159521;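 note: CHO cells with doxycycline inducible ROR-gamma driving an RORE luciferase reporter; top concentration of the series differs between compounds; nearly all actives have a fitted effect of over 50% in size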)
In short: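 RORγ antagonism is scored from reduced reporter luminescence in Tet-on CHO cells. Induction used 1 uM final doxycycline hyclate for 16 h at 37 C, following a 2 h compound exposure.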

[7] = qHTS assay to identify small molecule agonists of the AP-1 signaling pathway - cell viability counter screen (AID 1159525; calls by dose curve; note: nearly all actives have a fitted effect of over 55% in size)
In short: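 Intracellular ATP by Cell Titer Glo luminescence (30 min, RT) in the same ME-180 AP-1-bla wells after the 5 h compound exposure at 37 °C. Normalised to tetra n-octyl ammonium bromide and DMSO controls.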

[8] = qHTS assay to identify small molecule agonists of the AP-1 signaling pathway (AID 1159526; calls by dose curve)
[9] = target: Retinoic acid receptor RXR-alpha (Homo sapiens) (UniProt P19793); experiment: qHTS assay to identify small molecule agonists of the RXR signaling pathway (AID 1159527; calls by dose curve; note: nearly all actives have a fitted effect of over 35% in size; note: potency is the fitted concentration of half-maximal effect)
Sequence of Retinoic acid receptor RXR-alpha (Homo sapiens) (P19793 whole entry, looked up): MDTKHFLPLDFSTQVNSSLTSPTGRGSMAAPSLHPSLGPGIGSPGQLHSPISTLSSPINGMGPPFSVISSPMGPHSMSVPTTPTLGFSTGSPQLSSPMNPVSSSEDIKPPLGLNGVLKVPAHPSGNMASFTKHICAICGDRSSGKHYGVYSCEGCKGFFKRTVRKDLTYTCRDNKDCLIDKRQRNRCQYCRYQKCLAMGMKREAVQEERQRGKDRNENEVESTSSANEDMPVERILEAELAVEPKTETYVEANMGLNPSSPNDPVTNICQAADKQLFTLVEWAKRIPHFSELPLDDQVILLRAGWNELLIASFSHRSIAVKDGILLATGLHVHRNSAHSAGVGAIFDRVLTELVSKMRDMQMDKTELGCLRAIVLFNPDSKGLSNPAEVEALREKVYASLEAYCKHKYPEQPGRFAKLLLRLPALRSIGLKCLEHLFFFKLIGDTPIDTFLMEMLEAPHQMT
In short: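 qHTS of the Tox21 10K library in GeneBLAzer RXR-alpha HEK 293T cells carrying a beta-lactamase reporter […]; 16 hr treatment, 9-cis retinoic acid as agonist control, FRET read-out.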

[10] = qHTS assay to identify small molecule agonists of the RXR signaling pathway - cell viability counter screen (AID 1159529); note: nearly all actives have a fitted effect of over 50% in size; note: potency is the fitted concentration of half-maximal effect
In short: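 Cell viability is measured by CellTiter-Glo luminescence, 30 min at room temperature, in wells already read for beta-lactamase. Engineered HEK 293T cells (RXR-alpha-UAS-bla) are dosed 16 hr at 37 C. Tetraoctyl ammonium bromide serves as positive control.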

[11] = qHTS assay to identify small molecule antagonists of the retinoid acid receptor (RAR) signaling pathway - cell viability counter screen (AID 1159551); note: nearly all actives have a fitted effect of over 35% in size
In short: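 ATP-based viability, C3RL4 cells, 6 h at 37 C with 1 uM final retinol co-added after compound; luminescence read 30 min post CellTiter-Glo, RT.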

[12] = qHTS assay to identify small molecule antagonists of the retinoic acid receptor (RAR) signaling pathway (AID 1159552; note: nearly all actives have a fitted effect of over 50% in size)
In short: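 Quantitative HTS in C3RL4 RARE-luciferase reporter cells. Compounds were added with 1 uM (final) retinol; luminescence was read after 6 hr.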

[13] = qHTS assay to identify small molecule agonists of the retinoic acid receptor (RAR) signaling pathway (AID 1159553); conditions: C3RL4 RARE luciferase reporter, agonist, 6 h; activation: at 73.3 µM (top of the series) unless noted; note: potency is the fitted concentration of half-maximal effect
In short: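 Quantitative high-throughput format: the Tox21 10K library was tested on C3RL4 RARE-luciferase cells for 6 hr at 37 C and 5% CO2, with luminescence measured after a 30 min room-temperature reagent step.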

[14] = qHTS assay to identify small molecule antagonists of the estrogen related receptor (ERR) signaling pathway from Tox21 library - cell viability counter screen (AID 1224834); note: nearly all actives have a fitted effect of over 30% in size
In short: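 Compounds in DMSO were pinned onto ERR cells that had been incubated for 6 h, and the plates were held at 37 C for 17.5 h. CellTiter-Fluor reagent was then added and fluorescence was measured after 30 min.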

[15] = target: Luciferin 4-monooxygenase (Photinus pyralis) (UniProt P08659); experiment: qHTS assay to identify small molecule inhibitors of firefly luciferase (AID 1224835); note: nearly all actives have a fitted effect of over 25% in size
Sequence of Luciferin 4-monooxygenase (Photinus pyralis) (P08659 whole entry, looked up): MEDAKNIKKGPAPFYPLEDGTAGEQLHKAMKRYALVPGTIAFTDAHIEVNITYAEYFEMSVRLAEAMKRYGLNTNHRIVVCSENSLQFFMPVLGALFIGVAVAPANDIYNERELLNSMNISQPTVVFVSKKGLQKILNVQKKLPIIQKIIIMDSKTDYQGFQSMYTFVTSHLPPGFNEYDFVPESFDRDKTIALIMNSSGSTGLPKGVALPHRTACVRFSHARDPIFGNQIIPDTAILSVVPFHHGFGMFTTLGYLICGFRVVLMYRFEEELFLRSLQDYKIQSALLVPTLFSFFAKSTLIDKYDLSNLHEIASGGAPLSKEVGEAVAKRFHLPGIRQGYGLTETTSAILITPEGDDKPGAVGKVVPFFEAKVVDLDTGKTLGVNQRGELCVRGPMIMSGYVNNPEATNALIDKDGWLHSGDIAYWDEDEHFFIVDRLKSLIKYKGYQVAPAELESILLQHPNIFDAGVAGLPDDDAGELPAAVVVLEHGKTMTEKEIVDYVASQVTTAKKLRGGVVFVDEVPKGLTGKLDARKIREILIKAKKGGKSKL
In short: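 Inhibition of purified Photinus luciferase is measured by luminescence. Substrate levels (D-luciferin, ATP) sit at their KM values. Each compound is tested in a concentration series.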

[16] = qHTS assay to identify small molecule agonists of the constitutive androstane receptor (CAR) signaling pathway - cell viability counter screen (AID 1224836); note: nearly all actives have a fitted effect of over 45% in size
In short: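 Counter screen multiplexed with the CAR reporter readout: HepG2 cells co-transfected with hCAR and the CYP2B6-2.2kb construct receive a 15-concentration compound series and 0.75 uM PK11195 (final), then CellTiter-Fluor fluorescence is read after 23 h.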

[17] = qHTS assay to identify small molecule antagonists of the constitutive androstane receptor (CAR) signaling pathway - cell viability counter screen (AID 1224837); note: nearly all actives have a fitted effect of over 45% in size
In short: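 Cells are seeded, rested 4 hr at 37 C/5% CO2, dosed with compound (15-point series) and 50 nM CITCO, incubated a further 23 hr, and then CellTiter-Fluor reagent is added before fluorescence is read. The line is HepG2 with stable hCAR and CYP2B6-2.2kb.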

[18] = target: Nuclear receptor subfamily 1 group I member 3 (Homo sapiens) (UniProt Q14994); experiment: qHTS assay to identify small molecule antagonists of the constitutive androstane receptor (CAR) signaling pathway (AID 1224838);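 note: HepG2 cells stably expressing hCAR with CYP2B6 luciferase reporter stimulated by CITCO; nearly all actives have a fitted effect of over 40% in size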
Sequence of Nuclear receptor subfamily 1 group I member 3 (Homo sapiens) (Q14994 whole entry, looked up): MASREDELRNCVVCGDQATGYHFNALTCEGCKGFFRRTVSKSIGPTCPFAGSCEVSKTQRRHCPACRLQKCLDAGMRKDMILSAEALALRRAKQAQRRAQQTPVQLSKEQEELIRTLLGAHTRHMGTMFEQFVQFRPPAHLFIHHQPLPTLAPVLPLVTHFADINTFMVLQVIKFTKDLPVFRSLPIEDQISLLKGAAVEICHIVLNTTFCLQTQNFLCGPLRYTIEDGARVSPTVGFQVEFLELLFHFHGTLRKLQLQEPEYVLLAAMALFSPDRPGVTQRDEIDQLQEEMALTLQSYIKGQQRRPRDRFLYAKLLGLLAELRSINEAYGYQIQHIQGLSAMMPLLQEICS
In short: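 Luminescence from a CYP2B6-2.2kb promoter reporter in hCAR-expressing HepG2 cells reflects CAR signaling. Cells received compounds at 15 concentrations and 50 nM CITCO (final), then incubated 24 h at 37 C/5% CO2.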

[19] = qHTS assay to identify small molecule antagonists of the estrogen related receptor (ERR) signaling pathway - cell viability counter screen (AID 1224818);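 note: viability measured after 17.5 h of compound exposure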
In short: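 Quantitative high-throughput viability counter screen in ERR cells. Compounds (DMSO) incubated 17.5 h at 37 C; read-out was CellTiter-Fluor fluorescence.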

[20] = qHTS assay to identify small molecule antagonists of the estrogen related receptor signaling pathway with the pleiotropic PPARgamma coactivator (PGC) cell viability counter screen (AID 1224822)
In short: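 Cytotoxicity in the PGC/ERR cell line is assessed with CellTiter-Fluor, read as fluorescence intensity 30 min after reagent addition, following 17.5 h compound treatment at 37 C.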

Measured: Potency

CCOP(OCC)OCC
inactive: [1] | [2] | [3] | [4] | [5] | [6] | [7] | [8] | [10] | [11] | [12] | [13] | [14] | [15] | [16] | [17] | [18]
22.3 µM (active) and inactive: [9]

Clc1ccc(Cl)cc1
inactive: [1] | [2] | [3] | [4] | [5] | [6] | [7] | [8] | [9] | [10] | [11] | [12] | [13] | [15] | [16] | [17] | [18]

CON(C)C(=O)Nc1ccc(Cl)c(Cl)c1
inactive: [1] | [2] | [3] | [4] | [5] | [6] | [7] | [8] | [9] | [10] | [11] | [12] | [14] | [16] | [17] | [18]
active: [13] 24.3 µM

Cc1cc(-c2cc(C)c(N)c(C)c2)cc(C)c1N
inactive: [1] | [2] | [3] | [4] | [5] | [6] | [7] | [8] | [9] | [10] | [11] | [12] | [13] | [14] | [15] | [16] | [17] | [18]

OC(O)C(Cl)(Cl)Cl
inactive: [1] | [2] | [3] | [4] | [5] | [6] | [7] | [8] | [9] | [10] | [11] | [12] | [13] | [14] | [15] | [16] | [17]

NCCc1ccc(O)cc1
48.6 µM (active) and inactive: [10]
inactive: [1] | [2] | [3] | [4] | [5] | [6] | [7] | [8] | [11] | [12] | [13] | [19] | [20] | [15] | [16] | [17] | [18]

O=C(O)c1ccccn1
inactive: [1] | [2] | [3] | [4] | [5] | [6] | [7] | [8] | [9] | [10] | [11] | [15] | [16] | [17] | [18]

CN1C(=O)CN=C(c2ccccc2)c2cc(Cl)ccc21
inactive: [1] | [2] | [3] | [4] | [5] | [6] | [7] | [8] | [9] | [10] | [11] | [13] | [14] | [16] | [17] | [18]

Source: PubChem BioAssay (Tox21)
